Test results published in paper PMC5540273 (PLoS ONE, 2017).

What was measured:
Conditions in all cases: concentration: 1 μM, replicates: in singlicate; n = 1
CSNK2A2 = system: CSNK2A2
CTK = system: T1, CTK
T1 construct: gene MATK

DAPK1 = system: DAPK1
DAPK2 = system: DAPK2
DAPK3 = system: DAPK3
DCAMKL1 = system: T2, DCAMKL1
T2 construct: gene DCLK1

DCAMKL2 = system: T3, DCAMKL2
T3 construct: gene DCLK2

DCAMKL3 = system: T4, DCAMKL3
T4 construct: gene DCLK3

DDR1 = system: DDR1
DDR2 = system: DDR2
DLK = system: T5, DLK
T5 construct: gene MAP3K12

DMPK2 = system: T6, DMPK2
T6 construct: gene CDC42BPG

DMPK = system: DMPK
DRAK1 = system: T7, DRAK1
T7 construct: gene STK17A

DRAK2 = system: T8, DRAK2
T8 construct: gene STK17B

DYRK1A = system: DYRK1A
DYRK1B = system: DYRK1B
DYRK2 = system: DYRK2
EGFR = system: EGFR
EIF2AK1 = system: EIF2AK1
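Note: KINOMEscan kinase panel screen.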

SMILES | %Inh (CSNK2A2) [%] | %Inh (CTK) [%] | %Inh (DAPK1) [%] | %Inh (DAPK2) [%] | %Inh (DAPK3) [%] | %Inh (DCAMKL1) [%] | %Inh (DCAMKL2) [%] | %Inh (DCAMKL3) [%] | %Inh (DDR1) [%] | %Inh (DDR2) [%] | %Inh (DLK) [%] | %Inh (DMPK2) [%] | %Inh (DMPK) [%] | %Inh (DRAK1) [%] | %Inh (DRAK2) [%] | %Inh (DYRK1A) [%] | %Inh (DYRK1B) [%] | %Inh (DYRK2) [%] | %Inh (EGFR) [%] | %Inh (EIF2AK1) [%]
Nc1ncnc2c1ncn2-c1ccc(Cl)cc1 [AH2635] | 1 | 0 | 0 | 0 | 0 | 10 | 0 | 0 | 0 | 21 | 27 | 12 | 0 | 17 | 0 | 0 | 0 | 2 | 15 | 0
Nc1n[nH]c2nnc(-c3ccccc3)c(-c3ccccc3)c12 [GW554060] | 0 | 0 | 0 | 0 | 19 | 1 | 0 | 0 | 28 | 22 | 25 | 0 | 0 | 0 | 0 | 23 | 0 | 20 | 36 | 0
CCc1nc(-c2cccc(C)c2)c(-c2ccncc2)s1 | 0 | 0 | 11 | 0 | 9 | 30 | 2 | 4 | 30 | 17 | 0 | 79 | 0 | 0 | 0 | 0 | 0 | 0 | 0 | 9
CCCC(=O)Nc1n[nH]c2ncc(-c3cccc4ccccc34)cc12 [SB-642057] | 0 | 0 | 20 | 0 | 24 | 18 | 0 | 11 | 3 | 0 | 0 | 4 | 0 | 0 | 0 | 30 | 0 | 4 | 20 | 13
O=C1NC(=O)C(c2ccccc2)=C1Nc1cccc(O)c1 [SB-390534] | 0 | 4 | 0 | 0 | 0 | 6 | 0 | 0 | 0 | 0 | 0 | 0 | 0 | 5 | 0 | 25 | 0 | 0 | 7 | 0
Cc1cccc(-c2cc(-c3c[nH]nc3-c3ccccn3)ccn2)c1 [GW679395] | 8 | 0 | 6 | 0 | 16 | 14 | 0 | 13 | 36 | 8 | 13 | 1 | 0 | 0 | 0 | 24 | 0 | 0 | 31 | 0
CCn1c(-c2nonc2N)nc2ccccc21 [SB-693162/GW549034] | 19 | 31 | 13 | 0 | 0 | 0 | 0 | 13 | 0 | 0 | 0 | 0 | 0 | 9 | 0 | 49 | 16 | 37 | 0 | 48
CCC(=O)c1c(-c2ccccc2)c2cc(Cl)ccc2c(=O)n1Cc1cc(S(C)(=O)=O)n(CC(F)F)n1 | 0 | 0 | 0 | 0 | 0 | 19 | 0 | 1 | 18 | 10 | 0 | 0 | 0 | 0 | 0 | 0 | 13 | 17 | 1 | 0
Cc1ccc(Oc2ccc(Nc3ncnc4cc[nH]c34)cc2C)cn1 | 13 | 29 | 0 | 0 | 0 | 0 | 0 | 0 | 0 | 0 | 22 | 0 | 0 | 0 | 0 | 0 | 0 | 0 | 71 | 13
Nc1ncnc2c1ncn2-c1cccc(F)c1 [SKF-97560] | 0 | 22 | 0 | 0 | 8 | 0 | 11 | 0 | 18 | 30 | 19 | 14 | 0 | 20 | 0 | 25 | 13 | 13 | 9 | 28
Fc1cccc(CSc2nnc(-c3ccc4c(c3)CCO4)o2)c1 | 33 | 11 | 3 | 0 | 0 | 20 | 0 | 0 | 0 | 16 | 0 | 9 | 0 | 27 | 18 | 62 | 37 | 7 | 17 | 26
CCC(=O)c1c(-c2ccccc2)c2cc(Cl)ccc2c(=O)n1Cc1cc(S(C)(=O)=O)n(CC(N)=O)n1 | 4 | 0 | 0 | 0 | 6 | 24 | 2 | 0 | 0 | 0 | 0 | 0 | 0 | 0 | 0 | 0 | 0 | 0 | 0 | 0
CCn1c(-c2ccoc2)nc2cnccc21 [SB-733887] | 13 | 0 | 0 | 0 | 14 | 34 | 0 | 0 | 27 | 14 | 7 | 0 | 0 | 0 | 0 | 10 | 13 | 6 | 24 | 8
CCC(=O)c1c(-c2ccccc2)c2cc(Cl)ccc2c(=O)n1Cc1cc(C(=O)NC2CC2)n(C)n1 | 3 | 17 | 14 | 0 | 0 | 12 | 0 | 0 | 26 | 29 | 49 | 0 | 0 | 0 | 3 | 0 | 48 | 2 | 0 | 0
O=C(Nc1n[nH]c2nc(-c3ccccc3)c(Cl)cc12)C1CC1 [SB-734909] | 34 | 27 | 9 | 0 | 0 | 16 | 18 | 8 | 17 | 18 | 22 | 11 | 0 | 0 | 0 | 10 | 3 | 8 | 14 | 18
COc1cc2ncn(-c3cc(OCc4ccncc4Br)c(C(N)=O)s3)c2cc1OC [GW854278] | 18 | 45 | 28 | 18 | 6 | 0 | 2 | 0 | 0 | 0 | 12 | 0 | 3 | 4 | 5 | 3 | 8 | 30 | 27 | 0
CN1C(=O)C(Nc2cc(Cl)c(O)c(Cl)c2)=C(c2ccc(Cl)cc2)C1=O [SB-404321] | 0 | 52 | 0 | 0 | 0 | 0 | 0 | 0 | 0 | 10 | 33 | 0 | 0 | 0 | 0 | 0 | 50 | 0 | 52 | 0
CC(C)(C)c1ccc(C(=O)Nc2cn3cc(-c4ccccc4)ccc3n2)cc1 | 75 | 0 | 9 | 0 | 0 | 33 | 0 | 21 | 4 | 28 | 0 | 0 | 0 | 0 | 0 | 0 | 0 | 37 | 5 | 0
